Screening data from PubChem.
Shiga toxin inh: inhibitors of Shiga toxin in Vero cells | inhibition, % at 38.7 µM | 290,000 compounds, 9.2% hits | AID 2315 | Vero cells, Shiga toxin protein synthesis inhibition reporter; in the data active = inhibition mostly above about 28%, no sharp cut-off; inactive = mostly below about 43%; note: 0% is about no effect
Sm TGR inh: blocks Schistosoma mansoni thioredoxin glutathione reductase | 360,000 compounds, 3% hits | purified TGR, DTNB reduction, TNB absorbance 405 nm | Potency, µM (highest dose often 114 µM), for the others: at the highest dose activity change, negative = inhibition, usual class: inhibitors; active = well fitted inhibition curve with a large enough effect; inconclusive = small, poorly fitted or top-dose-only effect; inactive = no such curve, though single readings can be large or run the other way; note: potency is the fitted concentration of half-maximal effect; % is set by controls: 0 for no effect and ±100 for the full control effect; nearly all actives have a fitted effect of over 60% in size
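Kinetic colorimetric format: TGR-catalysed, NADPH-driven DTNB reduction monitored via TNB absorbance. Enzyme dispensed at 20 nM; compound exposure 15 min at room temperature before reaction start.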
Cycloheximide cs: counter-screen for Shiga toxin inhibitors: cycloheximide protein synthesis inhibition | cell reporter, cycloheximide protein synthesis inhibition counterscreen | max response, % | 300,000 compounds, 12% hits | AID 2314; in the data active = max response mostly above about 13%, no sharp cut-off; inactive = mostly below about 14%; note: read at 38.3 µM for the half of the compounds with a filed dose; 0% is about no effect
FMDV antiviral: foot and mouth disease virus antiviral activity; 410,000 compounds, 1.2% hits; AID 1159524; Potency, µM (titrated, usually from 57.9 µM), without a hit: at the top dose activity change, negative = inhibition, usual class: inhibitors; FMDV antiviral cell-based qHTS; calls by dose curve; tested in HEK293T cells; note: read-out not given here; potency is the fitted concentration of half-maximal effect; % is set by controls: 0 for no effect and ±100 for the full control effect; nearly all actives have a fitted effect of over 45% in size
Starred values were filed as active, the others as inactive. The list is not random: actives were taken first. Their share in the collection is about 12%.

Results for COc1cc2cc(C(c3nnnn3C3CCCC3)N3CCCCCC3)c(=O)[nH]c2cc1OC (stereo not given) ?
Shiga toxin inh: -8.0; Sm TGR inh: 35.5µM*; Cycloheximide cs: -0.9; FMDV antiviral: 7.4%

What do the screens show for `N#C/C(=C\c1coc2ccc(O)cc2c1=O)C(=O)Nc1nc2ccccc2s1`?
Shiga toxin inh: 86.1*; Sm TGR inh: inconclusive; Cycloheximide cs: 31.6*; FMDV antiviral: inconclusive

What do the screens show for `Cc1cccc(CNC(=O)c2ccc(NC(=O)N3CC(C)Sc4ccccc43)cc2)c1` (stereo not given)?
Sm TGR inh: 3.4%; FMDV antiviral: -18.0%

How did O=C(COc1ccccc1Cl)Nc1ccccc1C(=O)Nc1cccc(C(=O)O)c1 do in these assays?
Shiga toxin inh: 32.8; Sm TGR inh: 3.5%; Cycloheximide cs: 40.4*; FMDV antiviral: 22.4%

What do the screens show for `COc1ccc(S(=O)(=O)N(CC(=O)NCc2ccc(C)cc2)c2ccc(Cl)cc2)cc1`?
Sm TGR inh: 0.0%; FMDV antiviral: 0.0%

How did Cn1c(=O)n(CCc2ccccc2)c2ccccc21 do in these assays?
Sm TGR inh: 7.2%; Cycloheximide cs: 18.0*; FMDV antiviral: 28.8%

What do the screens show for `COc1ccc(CCNC(=O)c2cc(-c3ccc(C)cc3)nc3n[nH]c(-c4ccc(F)cc4)c23)cc1OC`?
Sm TGR inh: -3.1%; FMDV antiviral: -8.8%

What do the screens show for `COC(=O)c1ccc2nc(NC(=O)COC(=O)CSc3nc(C)cc(C)n3)sc2c1`?
Shiga toxin inh: 64.9*; Sm TGR inh: -7.6%; Cycloheximide cs: 31.2*; FMDV antiviral: 15.2%

Results for O=C1C=CC(=O)c2c(O)c(Cl)c(Cl)c(O)c21 ?
FMDV antiviral: -11.4%

Results for Cc1cc(-c2ccc(C)c(S(=O)(=O)Nc3cccc(C#N)c3)c2)on1 ?
Sm TGR inh: 6.0%; FMDV antiviral: 24.6%

Results for O=C(NCc1ccco1)[C@@H]1CCCN1C(=O)c1cccs1 ?
Shiga toxin inh: -9.1; Sm TGR inh: 39.8µM*; Cycloheximide cs: -3.8; FMDV antiviral: 3.7%

How did Cc1ccc(C)c(CNC(=O)c2cnc3sc(N4CCCC4)nn3c2=O)c1 do in these assays?
Sm TGR inh: inconclusive; FMDV antiviral: -17.3%

What do the screens show for `O=C(c1cc2nc(-c3cccs3)cc(C(F)(F)F)n2n1)N1CCCc2ccccc21`?
Shiga toxin inh: 26.1; Sm TGR inh: 35.5%; Cycloheximide cs: 19.6*; FMDV antiviral: 0.0%

Results for Cc1c(C(=O)NCC2(N3CCCCC3)CCCC2)cnn1-c1nccc(-c2ccccc2F)n1 ?
FMDV antiviral: -7.2%

Results for CCc1ccc2occ(CC(=O)Nc3c(C(=O)c4ccccc4)oc4ccccc34)c2c1 ?
Sm TGR inh: -8.9%; FMDV antiviral: -15.1%

How did Cc1ccc(NC(=O)C(=O)N2CCCC2)cc1Cl do in these assays?
Shiga toxin inh: 115.9*; Sm TGR inh: -16.3%; Cycloheximide cs: 38.7*; FMDV antiviral: 65.8%

Results for Cc1cc(NC(=O)CCNS(=O)(=O)c2ccc3c(c2)CCCC(=O)N3)ccc1Br ?
Sm TGR inh: -0.5%; FMDV antiviral: 0.0%

How did Cc1ccc(C)c(N2CCN(C(=O)c3ccc(-c4nc(COc5ccccc5)c(C)o4)cc3)CC2)c1 do in these assays?
Sm TGR inh: -8.9%; FMDV antiviral: 0.0%

How did CCOC(=O)c1sc(NC(=O)c2ccco2)nc1C do in these assays?
Shiga toxin inh: 12.0; Sm TGR inh: -29.7%; Cycloheximide cs: 16.5; FMDV antiviral: 19.7%

Results for CC1CCCCC1NCc1cccc([N+](=O)[O-])c1 (stereo not given) ?
Shiga toxin inh: 41.7*; Cycloheximide cs: 12.0; FMDV antiviral: 25.9%

Results for CCCOc1ccc(-c2nnc(-c3ccncc3)o2)cc1 ?
Shiga toxin inh: 84.3*; Sm TGR inh: 0.0%; Cycloheximide cs: 21.0*; FMDV antiviral: 5.3%

How did O=C(CSCc1ccccc1)Nc1ccccc1C(=O)Nc1ccc(C(=O)O)cc1 do in these assays?
Shiga toxin inh: 23.8; Sm TGR inh: 3.1%; Cycloheximide cs: 13.1*; FMDV antiviral: 15.3%

What do the screens show for `CCOC(=O)c1c(C)oc2ncnc(Nc3ccc(F)cc3Cl)c12`?
Sm TGR inh: -5.0%; FMDV antiviral: 5.7%

What do the screens show for `CCC1C(=O)NCCN1Cc1ccc2c(c1)CN(Cc1cccc(OC)c1)CCO2` (stereo not given)?
FMDV antiviral: 2.6%

What do the screens show for `Cn1nc(-c2ccc(Cl)cc2)nc2c(=O)n(C)c(=O)nc1-2`?
Shiga toxin inh: 21.6*; Sm TGR inh: inconclusive; Cycloheximide cs: 25.3

How did CCCCn1cc(S(=O)(=O)c2ccc(CC)cc2)c(=O)c2cc(F)c(N3CCCC(C)C3)cc21 (stereo not given) do in these assays?
Sm TGR inh: -0.1%; FMDV antiviral: -1.6%

How did Cc1ccc(-c2csc3nc(SCC(N)=O)n(Cc4ccccc4)c(=O)c23)cc1 do in these assays?
Shiga toxin inh: -15.5; Sm TGR inh: -3.6%; Cycloheximide cs: -1.7; FMDV antiviral: 31.6µM*

Results for CCN1C(=O)/C(=C/N2CC(C)CC(C)C2)SC1=S (stereo not given) ?
Shiga toxin inh: -5.6; Sm TGR inh: -0.7%; Cycloheximide cs: 5.9; FMDV antiviral: -1.9%

Results for Cc1ccccc1CSCCNC(=O)Nc1ccccc1 ?
Shiga toxin inh: 23.6; Sm TGR inh: -2.7%; Cycloheximide cs: 15.1*; FMDV antiviral: 27.8%

How did CCc1cnc2c(c1SC(C(C)=O)C(=O)N(C)C)c(=O)n(C)c(=O)n2C (stereo not given) do in these assays?
Sm TGR inh: -12.0%; FMDV antiviral: -17.2%

Results for O=C(Cc1ccccc1)NCC(=O)N/N=C/c1ccc(Cl)cc1 ?
Shiga toxin inh: 6.7; Sm TGR inh: -1.8%; Cycloheximide cs: -3.0; FMDV antiviral: -4.6%

How did CC1(C(=O)OCC(=O)Nc2ccccc2Cl)CC1(Cl)Cl (stereo not given) do in these assays?
Shiga toxin inh: 62.3*; Sm TGR inh: -5.3%; Cycloheximide cs: 17.7*; FMDV antiviral: -4.8%

What do the screens show for `Cc1ccc2oc(-c3ccc(C)c(NC(=O)C(C)(C)Oc4ccc(Cl)cc4)c3)nc2c1`?
Sm TGR inh: 1.0%; FMDV antiviral: 24.6%

Results for NC(=O)N/N=C/c1ccc(-c2ccc([N+](=O)[O-])cc2)o1 ?
Shiga toxin inh: 24.9; Sm TGR inh: 73.4%; Cycloheximide cs: 25.1*; FMDV antiviral: 38.4%

What do the screens show for `COc1ccc(-n2c(SCC(=O)Nc3ccccc3C)nc(O)c(Cc3ccccc3)c2=O)cc1`?
Shiga toxin inh: -4.4; Sm TGR inh: -27.6%; Cycloheximide cs: 7.7; FMDV antiviral: -6.5%

How did CCOc1ccc2nc(NC(=O)CCn3cccc3)sc2c1 do in these assays?
Shiga toxin inh: 85.6*; Sm TGR inh: -20.1%; Cycloheximide cs: 29.5*; FMDV antiviral: 28.8%

What do the screens show for `Cc1cc(C)cc(NS(=O)(=O)c2ccc(N3CCCCS3(=O)=O)cc2)c1`?
Sm TGR inh: -3.8%; FMDV antiviral: 10.4%

Results for N[C@@H](C(=O)O)c1ccc(O)c(C(=O)O)c1 ?
Shiga toxin inh: 11.4; Cycloheximide cs: 4.4; FMDV antiviral: 1.3%

Results for CCOC(=O)c1c(C)c(C(=O)NCCc2ccc(OC)cc2)c(C)n1CC ?
Sm TGR inh: 22.4µM*; FMDV antiviral: -17.4%

Results for COc1ccc(/C(O)=C2/C(=O)C(=O)N(CCN3CCOCC3)C2c2ccccn2)cc1OC (stereo not given) ?
Shiga toxin inh: 64.4*; Sm TGR inh: 50.1µM*; Cycloheximide cs: 25.1*; FMDV antiviral: -4.1%
